Reference: ChEMBL document CHEMBL5308541, “MAIP: An Open-Source Tool to Enrich High-Throughput Screening Output and Identify Novel, Druglike Molecules with Antimalarial Activity” (ACS Med Chem Lett, 2023)
Out of some 150,000 compounds screened, about 540 (0.36%) showed an effect of 50% or more. Shown is part of a subset that was picked to be rich in strong results.

Test system: Plasmodium falciparum
Test: Primary screen in NF54 nanoGlo assay, in single point, at 2uM, 72h; a lower Z score goes with more inhibition
Format: functional, Erythrocyte
Details: timepoint 72 hour

Structure (SMILES)	% Inhibition	Z score
CC(C)(C)c1ccc(CNC[C@H](O)c2ccc(F)cc2F)cc1	94%	-16.43
CC(C)c1nc(N2CCC[C@@]3(CCNC3)C2)c2cc[nH]c2n1	2%	-0.48
c1ccc(-c2cncnc2N2CC[C@]3(CCNC3)C2)cc1	-14%	2.09
CN(C)CC12CNCC1CN(c1ccnc3cc(Cl)ccc13)C2 (centres undefined)	97%	-19.2
Fc1ccc(N2CC[C@H](CN3CCC(c4c[nH]c5ccccc45)(c4c[nH]c5ccccc45)CC3)C2)cc1	95%	-18.87
Cc1ccc(CNc2ncnc(N)c2Cl)c(N2CCCC2)n1	50%	-8.64
CCc1nnc(NCc2ccc(C)nc2N2CCCC2)nc1CC	-19%	2.94
O[C@@H](CNCc1ccc2c(c1)CCO2)c1ccc(F)c(F)c1	72%	-12.64
Cc1ccc([C@@H](O)CNCc2cc(O)cc(Cl)c2)cc1	7%	-1.59
Fc1ccc(C2=CCN(C[C@@H]3CCCN4CCCC[C@H]34)CC2)cc1	0%	-0.03
CN1CCN(c2ccc(C(F)(F)F)cc2NCc2cnc[nH]2)CC1	52%	-7.95
Clc1ccc(CNCCN2CCC3(C2)OCCO3)c2ncccc12	-1%	0.17
